Laboratory results reported in ChEMBL document CHEMBL3988442, “University of Dundee, Small-Polar-MMV Screening Library” (2021).
The whole screen tested about 38,000 compounds, of which about 1,200 (3.2%) showed an effect of 50% or more. The median lay at about -58%. The entries come from a sample that favours strong results as a whole.

The compounds below were run on Plasmodium falciparum (assay: Calibr Malaria Delayed Death Assay SOP). Details: concentration 4.99e-06 (unit not given; other assays of the set use mol/L).
Format: functional, organism-based
Design: scale not given: in the data most compounds retested in dose-response had high values

Point of comparison: `CN1CCCC(CNC(=O)CN(C)S(=O)(=O)c2cccnc2)C1` (stereo unspecified), “Percent Effect” value -82.06%. Against it:
- Cc1nc(CN2CCC3(CCN(Cc4cnn(C)c4)CC3)C2=O)cs1.O=C(O)C(F)(F)F.O=C(O)C(F)(F)F — lower, -122%
- COCCNC(=O)[C@@H]1CN(Cc2sccc2C)C[C@H]2OCC[C@H]21.O=C(O)C(F)(F)F — higher, -28.67%
- CC/C=C(/C)C(=O)NCCc1csc(N2CCCC2)n1 — higher, 23.92%
- CC(=O)c1cnc(N(C)Cc2cc(C)cc(C)n2)nc1C — higher, 10.35%
- CC(=O)N1CCc2c(nc(N(C)C)nc2NCCCn2ccnc2C)C1 — lower, -154.1%
- CCc1ccccc1OCC(=O)N1CCOCC1c1ncon1 (stereo unspecified) — higher, -47.11%
- COc1cccc2c1ccn2CCC(=O)Nc1c2c(nn1C)CSC2 — higher, 27.59%
- O=S(=O)(NCCN1CC=CC1)c1ccc(Cl)cc1 — higher, 75.13%
- O=S(=O)(NCCN1CC=CC1)c1cncc(Cl)c1 — lower, -138.1%
- O=S(=O)(NCCCN1CC=CC1)c1cncc(Cl)c1 — lower, -214.3%
- CNC(=O)c1cc2c(nc1N(C)C)CCN(c1ncccn1)CC2.O=C(O)C(F)(F)F — higher, -20.28%
- COCC1COCCC12CCN(Cc1cccs1)CC2.O=C(O)C(F)(F)F (stereo unspecified) — higher, -9.919%
- CCc1ccc(OCC(O)CN2CCN(CCO)CC2)cc1.Cl.Cl (stereo unspecified) — lower, -114.3%
- CCC(c1ccccc1)N1CCN(CCO)CC1 (stereo unspecified) — higher, -35.6%
- O=C(c1cn(-c2ccccc2Cl)nn1)N1CCN(CCO)CC1 — higher, -52.43%
- Cc1c(C)n(CC(O)CN2CCN(CCO)CC2)c2c(Cl)cccc12.Cl (stereo unspecified) — higher, 88.07%
- CC(c1cccnc1)N1CCN(CCO)CC1 (stereo unspecified) — lower, -98.51%
- CC1CCN(C(=O)C(C)Oc2ccc3c(c2)OCO3)CC1 (stereo unspecified) — higher, -27.65%
- CCC(NC(=O)CCCN1CCCCC1)c1cn2cccnc2n1 (stereo unspecified) — higher, -61.92%
- Cc1ncc2c(n1)CN(CC(=O)Nc1cc(C)on1)CC2 — higher, -14.27%
- COCCNC(=O)c1nc(-c2ccc3cc[nH]c3c2)no1 — lower, -158.8%
- Cc1ccccc1CN1CCC(CNC(=O)Cn2cncn2)CC1 — higher, 1.836%
- Cc1cc(C)c(Cn2cncn2)cc1CN1CC[C@H]2CC[C@@H](C1)N2 — higher, 12.41%
- Cc1cc(C)c(Cn2cncn2)cc1CN1CCC(CN)C1 (stereo unspecified) — higher, 68.64%
- CN(C)c1cc(CNCc2ccc(N3CCOCC3)cc2)ccn1 — higher, -42.2%
- COc1c(C)cnc(CSc2nnc(NC3CC3)s2)c1C — higher, -80.23%
- Cl.Cn1cccc1C(=O)N1CCc2c(CNS(C)(=O)=O)cncc2C1 — higher, -73.02%
- CC(C)c1nccn1-c1cncc(C2CCCN(C3CCCCC3)C2)n1 (stereo unspecified) — higher, 18.59%
- Cc1nccn1-c1cccc(C2CCCN(C3CCCC3)C2)n1 (stereo unspecified) — higher, -3.48%
- CCc1nccn1-c1cccc(C2CCCN(C3CCCCC3)C2)n1 (stereo unspecified) — higher, 50.94%
- CCNC(=O)CN1CCC(OCC2CCCO2)CC1 (stereo unspecified) — higher, -42.16%
- Cc1ccccc1N1CCN(CCS(=O)(=O)c2ccc(Br)cc2)CC1 — lower, -132.7%
- COCC(O)CN(C)c1ccnc2cc(Br)ccc12 (stereo unspecified) — higher, 94.48%
- COCC(O)CN(C)c1ccnc2cc(F)ccc12 (stereo unspecified) — higher, -53.9%
- COCC(O)CN(C)c1ccnc2ccc(Cl)cc12 (stereo unspecified) — higher, -46.57%
- COC1COC2(CCN(C(=O)c3ccc4ccccc4c3)CC2)C1 (stereo unspecified) — lower, -205.6%
- CCCn1ncc(-c2ccnc(N[C@@H]3C[C@@H]4CC[C@H]3C4)n2)c1C — higher, -33.21%
- CCCn1ncc(-c2ccnc(NC3CCSC3)n2)c1C (stereo unspecified) — higher, -9.069%
- CCCn1ncc(-c2ccnc(NC3CC(C)(C)NC(C)(C)C3)n2)c1C — higher, 66.75%
- CCN(CC)C(=O)c1nnsc1-c1ccc(C)cc1 — higher, -12.06%
- CC(=O)N1CCN2C[C@H](CO)[C@@H](c3ccccc3)[C@H]2C1 — higher, -67.98%
- CC(=O)NCCNC(=O)CN1CCCC1c1c(C)nn(C)c1C (stereo unspecified) — lower, -114%
- CN1C(=O)C[C@H]2[C@H]1CCN2Cc1cccc(C#N)c1.O=C(O)C(F)(F)F — higher, -78.57%
- Cc1ncnc2c1CCN(C(=O)Cc1ccccn1)CC2.O=C(O)C(F)(F)F — lower, -129.8%
- COCCN1CCC2(CC1)CC(NCc1ccc(C)s1)c1ccccc12.O=C(O)C(F)(F)F.O=C(O)C(F)(F)F (stereo unspecified) — higher, 76.07%
- CS(=O)(=O)N1CCC2(CC1)CC(NCc1ccccn1)c1ccccc12 (stereo unspecified) — higher, 1.106%
- COCCN1CCC2(CC1)CC(NCc1cncn1C)c1ccccc12.O=C(O)C(F)(F)F.O=C(O)C(F)(F)F (stereo unspecified) — higher, -24.3%
- COCCN1CCC2(CC1)CC(N1CCOCC1)c1cc(C)ccc12.O=C(O)C(F)(F)F.O=C(O)C(F)(F)F (stereo unspecified) — higher, -78.91%
- COCC(=O)NC1CC2(CCN(CCN(C)C)CC2)c2ccccc21 (stereo unspecified) — higher, -44.07%
- CC(C)N(CC(N)=O)C(=O)c1cnc(-c2ccc3c(c2)OCO3)s1 — lower, -184.6%
- CC(=O)N(C)Cc1cccc(NC(=O)c2cnn(C)c2C)c1 — higher, -25.31%
- CCOc1cc(C(=O)n2cc(C)cn2)cc(OCC)c1OCC — lower, -156.8%
- NC(=O)c1ccc(N2CCCCC2)c(NC(=O)c2cc(Br)ccc2Cl)c1 — higher, -37.22%
- NC(=O)c1ccc(N2CCCCC2)c(NC(=O)c2cc(Br)ccc2F)c1 — higher, -77.22%
- NC(=O)c1ccc(N2CCCCC2)c(NC(=O)c2ccc(Br)cc2)c1 — higher, 70.21%
- CSCc1cc(F)ccc1CNC(=O)N1CCC[C@@H]1CO — higher, -21.18%
- NC(=O)NC(=O)CCN1CCN(c2nccs2)CC1 — higher, -12.95%
- COc1ccc(CNCC(C)Oc2ccccn2)cc1Cl.Cl (stereo unspecified) — higher, 13.86%
- CC(C)N1CCC2(CC1)CC(=O)N(Cc1cc(F)cc(F)c1)C2 — higher, 31.53%
- O=C1CC2(CCN(CCCF)CC2)CN1Cc1cc(F)cc(F)c1 — higher, 33.68%
- CC(C)=CCN1CCC2(CC1)CC(=O)N(Cc1cc(F)cc(F)c1)C2 — higher, 74%
- O=C1CC2(CCN(CC3CC3)CC2)CN1Cc1cc(F)cc(F)c1 — higher, 9.433%
- O=C(CO)N1CCC2(CC1)CC(=O)N(Cc1cc(F)cc(F)c1)C2 — higher, -76.75%
- O=C1CC2(CCN(Cc3ccoc3)CC2)CN1Cc1cc(F)cc(F)c1 — higher, 54.75%
- NCCn1cc(C(=O)N2CCCCCC2c2cccc(F)c2)nn1 (stereo unspecified) — lower, -109.1%
- COc1cc2nc(C)n(CC(=O)NCCC(C)C)c(=O)c2cc1OC — lower, -84.85%
- CCc1ncc(CN2CCC(CCc3ccccc3)CC2)cn1 — higher, 5.724%
- Cc1cc(C)n(CCCN(C)C(=O)C2COc3ccccc3C2)n1 (stereo unspecified) — higher, -44.86%
- Cc1nn(C)c(C)c1CN1CCNCC1 — lower, -151.9%
- CC1=NOC(C(=O)N(C)CCCn2nc(C)cc2C)C1 (stereo unspecified) — lower, -92.45%
- Cc1nn(C)c(C)c1CCC(=O)OCC(=O)N1CCc2sccc2C1 — higher, -33.28%
- c1cnc(N2CCCC(c3n[nH]c4ncccc34)C2)nc1 (stereo unspecified) — higher, -55.39%
- COCC[C@]1(O)CCN(Cc2nc(C(C)C)cs2)C[C@H]1C — lower, -100.7%
- COCCNS(=O)(=O)c1cccc2c1CN(C(=O)c1cc(C)on1)CC2 — lower, -82.56%
- Cc1csc2c(=O)n3c(nc12)CCN(C(=O)c1ccnn1C)CC3 — lower, -147.1%
- CCS(=O)(=O)N1CCC2(CN(C(=O)c3cn(C)cn3)C2)C1 — lower, -95.83%
- CCOC(=O)CNC(=O)N1CCc2onc(-c3ccc(Cl)cc3)c2C1 — higher, -35.73%
- Cc1n[nH]cc1C(=O)N1CCCC(c2cccc(-n3ccnc3)n2)C1 (stereo unspecified) — higher, -34.99%
- Cn1cnc(C(=O)N2CC3(CCN(S(=O)(=O)c4ccccc4)C3)C2)c1 — higher, 9.335%
- Cn1cccc1C(=O)N1CCc2onc(Cn3cccn3)c2C1 — higher, -37.04%
- O=C(c1ccnnc1)N1CCc2onc(Cn3cccn3)c2C1 — higher, -67.89%
- Cc1noc([C@@H]2CC[C@@H]3[C@@H](CCN3S(=O)(=O)c3ccccc3)O2)n1 — higher, -19.99%
- COCCO[C@@H]1CCN(C(=O)c2occc2C)[C@H]1Cc1cnn(C)c1 — higher, -35.95%
- CC(C)n1cnnc1C1CCCN(S(=O)(=O)CC2CCCC2)C1 (stereo unspecified) — higher, -66.23%
- Cc1cc(=O)[nH]c(=O)n1-c1ccccc1Br — lower, -82.44%
- COC(=O)c1cccc(C(=O)N2CCN(c3ccc(Cl)cc3)CC2)n1 — lower, -128.8%
- Cc1cc(-c2cnn(CCNC(=O)Cc3ccccn3)c2C2CC2)on1 — higher, -41.77%
- CCN(CC)C(=O)c1c(Cl)cnn1CC — lower, -101.8%
- O=C1CC2(CCCC2)CC(=O)N1Cc1nc2ncccn2n1 — higher, -57.36%
- N#Cc1ccc(F)c(CNc2ccc(F)cc2OCCO)c1 — higher, -1.485%
- CC(=O)Nc1ccc(CNCc2cccnc2N(C)C)cc1 — lower, -87.09%
- O=C(c1cscn1)N1CCc2ncc(Cn3cncn3)n2CC1 — lower, -88.92%
- CC(C)n1c(=O)c2ccccc2n(CCCN(C)C)c1=O.Cl — higher, 57.86%
- CN(C)CCn1c(=O)n(C)c(=O)c2ccccc21.Cl — higher, -12.02%
- CC(C)n1c(=O)c2ccccc2n(CCN(C)C)c1=O.Cl — higher, 33.53%
- NC(=O)C1CN(c2ccc3cc(Br)ccc3n2)CCO1 (stereo unspecified) — lower, -657.4%
- Cc1ccc(OCCN(C)C2CCOC2=O)cc1 (stereo unspecified) — lower, -120.6%
- Cc1noc(C)c1CN1CCCC(CN(C(=O)OC(C)(C)C)C(C)C)C1 (stereo unspecified) — higher, 52.41%
- CC(C)N(CC1CCCN(Cc2ccon2)C1)C(=O)OC(C)(C)C (stereo unspecified) — higher, -9.372%
- CC(C)N(CC1CCCN(CC(N)=O)C1)C(=O)OC(C)(C)C (stereo unspecified) — higher, -15.39%
